Data: PMC11024108

How the values were obtained:
[1] = target: Rho guanine nucleotide exchange factor 7 (UniProt Q9ES28); assay: cross-link between two proteins; cross-linking mass spectrometry
[2] = target: Ribosome-binding protein 1 (UniProt Q9P2E9); assay: as above
[3] = target: S-adenosylhomocysteine hydrolase-like protein 1 (UniProt Q80SW1); assay: as above
Septin-10 = Septin-10 (UniProt Q9P0V9); assay: as above
Septin-2 = Septin-2 (UniProt Q15019); assay: as above
Septin-8 = Septin-8 (UniProt Q8CHH9); assay: as above
[4] = target: Small ribosomal subunit protein mS40 (UniProt Q9Y676); assay: as above
[5] = target: Sodium/potassium-transporting ATPase subunit alpha-1 (UniProt Q8VDN2); assay: as above
[6] = target: Sodium/potassium-transporting ATPase subunit alpha-2 (UniProt Q6PIE5); assay: as above
[7] = target: Spectrin alpha chain, non-erythrocytic 1 (UniProt P16546); assay: as above
[8] = target: Splicing factor 3B subunit 2 (UniProt Q13435); assay: as above
[9] = target: Ras-related protein Rab-5C (UniProt P51148); assay: cross-linking mass spectrometry
[10] = target: T-complex protein 1 subunit gamma (UniProt P49368); assay: cross-linking mass spectrometry
[11] = target: tRNA-splicing ligase complex subunit RTRAF (UniProt Q9Y224); assay: cross-linking mass spectrometry
[12] = target: Succinate--CoA ligase [ADP-forming] subunit beta, mitochondrial (UniProt Q9P2R7); assay: cross-link between two proteins; cross-linking mass spectrometry
Synapsin-2 = Synapsin-2 (UniProt Q64332); assay: as above
[13] = target: Vesicle-associated membrane protein 1 (UniProt Q62442); assay: as above
Synapsin-3 = Synapsin-3 (UniProt Q8JZP2); assay: as above
[14] = target: Synaptic vesicle glycoprotein 2A (UniProt Q9JIS5); assay: as above
Synaptopodin = Synaptopodin (UniProt Q8CC35); assay: as above
Synaptotagmin-2 = Synaptotagmin-2 (UniProt P46097); assay: as above
[15] = target: T-complex protein 1 subunit beta (UniProt P80314); assay: as above
[16] = target: T-complex protein 1 subunit delta (UniProt P80315); assay: as above
[17] = target: T-complex protein 1 subunit epsilon (UniProt P80316); assay: as above
[18] = target: T-complex protein 1 subunit theta (UniProt P42932); assay: as above
[19] = target: T-complex protein 1 subunit gamma (UniProt P80318); assay: as above
[20] = target: T-complex protein 1 subunit zeta (UniProt P80317); assay: as above
Talin-2 = Talin-2 (UniProt Q71LX4); assay: as above
[21] = target: Thioredoxin domain-containing protein 5 (UniProt Q8NBS9); assay: as above
[22] = target: Transcriptional activator protein Pur-alpha (UniProt P42669); assay: as above
[23] = target: Translation machinery-associated protein 7 (UniProt Q9Y2S6); assay: as above
[24] = target: Transmembrane emp24 domain-containing protein 5 (UniProt Q9Y3A6); assay: as above
[25] = target: Trifunctional enzyme subunit alpha, mitochondrial (UniProt P40939); assay: as above
Tubulin alpha-1A chain = Tubulin alpha-1A chain (UniProt P68369); assay: as above
[26] = target: UDP-glucose:glycoprotein glucosyltransferase 1 (UniProt Q9NYU2); assay: as above
[27] = target: Ubiquitin-like protein NEDD8 (UniProt Q15843); assay: as above
[28] = target: V-type proton ATPase subunit C 1 (UniProt Q9Z1G3); assay: as above
[29] = target: V-type proton ATPase subunit F (UniProt Q9D1K2); assay: as above
[30] = target: V-type proton ATPase subunit D (UniProt P57746); assay: as above
[31] = target: V-type proton ATPase subunit E 1 (UniProt P50518); assay: as above
[32] = target: V-type proton ATPase subunit G 1 (UniProt Q9CR51); assay: as above
[33] = target: V-type proton ATPase subunit G 2 (UniProt Q9WTT4); assay: as above
[34] = target: V-type proton ATPase subunit H (UniProt Q8BVE3); assay: as above
[35] = target: Vesicle transport through interaction with t-SNAREs homolog 1B (UniProt Q9UEU0); assay: as above
[36] = target: Vesicle-associated membrane protein-associated protein A (UniProt Q9WV55); assay: as above
Vimentin = Vimentin (UniProt P08670); assay: as above
[37] = target: tRNA-splicing ligase complex subunit RTRAF (UniProt Q9CQE8); assay: as above
[38] = target: Cytochrome c oxidase assembly factor 7 (UniProt Q96BR5); assay: mass-spectrometry hit list; affinity purification or IP with mass spectrometry; cross-linking mass spectrometry

Sequence of V-type proton ATPase subunit D, P57746 (P57746 whole entry): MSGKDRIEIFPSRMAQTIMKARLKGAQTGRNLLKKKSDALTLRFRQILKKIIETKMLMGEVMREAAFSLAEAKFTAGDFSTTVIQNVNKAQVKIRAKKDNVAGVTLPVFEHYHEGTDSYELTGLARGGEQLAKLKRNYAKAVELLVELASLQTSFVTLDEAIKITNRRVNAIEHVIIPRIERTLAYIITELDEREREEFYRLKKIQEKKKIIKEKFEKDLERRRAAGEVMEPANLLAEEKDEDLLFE
Sequence of T-complex protein 1 subunit epsilon (P80316 whole entry, one chain of several): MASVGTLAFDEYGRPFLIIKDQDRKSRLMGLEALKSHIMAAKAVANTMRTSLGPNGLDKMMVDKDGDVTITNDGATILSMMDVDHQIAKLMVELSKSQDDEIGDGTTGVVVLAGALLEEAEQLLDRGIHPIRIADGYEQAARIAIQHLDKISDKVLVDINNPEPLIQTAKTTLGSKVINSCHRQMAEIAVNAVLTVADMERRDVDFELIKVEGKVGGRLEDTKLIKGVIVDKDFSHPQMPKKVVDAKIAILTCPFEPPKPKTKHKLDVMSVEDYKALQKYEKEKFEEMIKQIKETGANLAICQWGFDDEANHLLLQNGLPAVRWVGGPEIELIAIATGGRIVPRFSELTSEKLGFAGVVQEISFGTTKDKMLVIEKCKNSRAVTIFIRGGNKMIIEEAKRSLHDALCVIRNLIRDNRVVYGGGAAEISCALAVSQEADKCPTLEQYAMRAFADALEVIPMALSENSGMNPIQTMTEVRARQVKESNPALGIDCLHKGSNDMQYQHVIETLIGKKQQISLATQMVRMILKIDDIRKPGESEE
Sequence of T-complex protein 1 subunit alpha, P11983 (P11983 whole entry, one chain of several): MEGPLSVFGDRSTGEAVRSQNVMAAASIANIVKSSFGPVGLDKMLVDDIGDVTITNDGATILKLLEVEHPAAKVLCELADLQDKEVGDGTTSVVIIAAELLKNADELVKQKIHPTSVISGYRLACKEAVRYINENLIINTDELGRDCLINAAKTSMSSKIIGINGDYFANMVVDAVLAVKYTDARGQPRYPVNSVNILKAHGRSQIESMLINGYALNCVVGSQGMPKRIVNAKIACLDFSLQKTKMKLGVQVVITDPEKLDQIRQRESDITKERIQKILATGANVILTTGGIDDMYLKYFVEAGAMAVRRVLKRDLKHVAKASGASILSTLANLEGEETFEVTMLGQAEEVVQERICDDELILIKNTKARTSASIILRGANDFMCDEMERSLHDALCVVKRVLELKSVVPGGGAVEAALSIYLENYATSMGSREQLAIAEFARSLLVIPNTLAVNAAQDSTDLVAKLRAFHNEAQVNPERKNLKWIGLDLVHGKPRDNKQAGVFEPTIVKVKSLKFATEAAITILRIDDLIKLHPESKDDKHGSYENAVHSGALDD
Sequence of T-complex protein 1 subunit delta (P80315 whole entry, stated change not applied, one chain of several): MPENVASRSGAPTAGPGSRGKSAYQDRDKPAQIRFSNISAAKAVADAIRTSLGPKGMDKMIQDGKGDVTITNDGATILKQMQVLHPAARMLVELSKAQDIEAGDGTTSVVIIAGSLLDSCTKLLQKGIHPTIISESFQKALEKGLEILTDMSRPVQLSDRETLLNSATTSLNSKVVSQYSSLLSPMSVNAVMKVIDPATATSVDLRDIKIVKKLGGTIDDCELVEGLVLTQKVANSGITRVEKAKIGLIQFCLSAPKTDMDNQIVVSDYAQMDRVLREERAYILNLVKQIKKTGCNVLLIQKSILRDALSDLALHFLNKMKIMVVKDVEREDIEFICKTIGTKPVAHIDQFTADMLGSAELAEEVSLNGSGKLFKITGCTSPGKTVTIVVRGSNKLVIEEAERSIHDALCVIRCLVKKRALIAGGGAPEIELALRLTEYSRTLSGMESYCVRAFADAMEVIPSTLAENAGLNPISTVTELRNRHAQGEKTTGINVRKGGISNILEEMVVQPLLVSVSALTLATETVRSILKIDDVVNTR
Sequence of T-complex protein 1 subunit theta (P42932 whole entry, one chain of several): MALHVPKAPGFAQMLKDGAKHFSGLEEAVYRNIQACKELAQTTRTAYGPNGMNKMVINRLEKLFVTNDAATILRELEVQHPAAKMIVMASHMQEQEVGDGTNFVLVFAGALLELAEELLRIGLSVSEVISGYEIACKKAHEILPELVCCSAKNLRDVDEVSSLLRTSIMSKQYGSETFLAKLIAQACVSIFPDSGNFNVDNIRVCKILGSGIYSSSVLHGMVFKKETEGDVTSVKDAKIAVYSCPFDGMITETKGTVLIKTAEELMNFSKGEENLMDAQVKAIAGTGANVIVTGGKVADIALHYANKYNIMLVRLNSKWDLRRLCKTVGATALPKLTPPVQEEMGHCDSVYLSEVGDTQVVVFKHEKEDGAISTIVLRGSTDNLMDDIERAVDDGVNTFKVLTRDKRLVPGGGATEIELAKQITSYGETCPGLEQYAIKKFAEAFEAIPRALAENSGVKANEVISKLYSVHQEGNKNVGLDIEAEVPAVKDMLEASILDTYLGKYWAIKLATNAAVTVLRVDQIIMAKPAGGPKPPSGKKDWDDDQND
Sequence of V-type proton ATPase subunit D (P57746 whole entry): as the sequence (P57746 whole entry) above
Sequence of V-type proton ATPase subunit F (Q9D1K2 whole entry): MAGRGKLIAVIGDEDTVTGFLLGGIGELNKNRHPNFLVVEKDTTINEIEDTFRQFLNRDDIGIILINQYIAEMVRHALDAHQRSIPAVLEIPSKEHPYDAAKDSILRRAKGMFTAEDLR
Sequence of Splicing factor 3B subunit 2 (Q13435 whole entry): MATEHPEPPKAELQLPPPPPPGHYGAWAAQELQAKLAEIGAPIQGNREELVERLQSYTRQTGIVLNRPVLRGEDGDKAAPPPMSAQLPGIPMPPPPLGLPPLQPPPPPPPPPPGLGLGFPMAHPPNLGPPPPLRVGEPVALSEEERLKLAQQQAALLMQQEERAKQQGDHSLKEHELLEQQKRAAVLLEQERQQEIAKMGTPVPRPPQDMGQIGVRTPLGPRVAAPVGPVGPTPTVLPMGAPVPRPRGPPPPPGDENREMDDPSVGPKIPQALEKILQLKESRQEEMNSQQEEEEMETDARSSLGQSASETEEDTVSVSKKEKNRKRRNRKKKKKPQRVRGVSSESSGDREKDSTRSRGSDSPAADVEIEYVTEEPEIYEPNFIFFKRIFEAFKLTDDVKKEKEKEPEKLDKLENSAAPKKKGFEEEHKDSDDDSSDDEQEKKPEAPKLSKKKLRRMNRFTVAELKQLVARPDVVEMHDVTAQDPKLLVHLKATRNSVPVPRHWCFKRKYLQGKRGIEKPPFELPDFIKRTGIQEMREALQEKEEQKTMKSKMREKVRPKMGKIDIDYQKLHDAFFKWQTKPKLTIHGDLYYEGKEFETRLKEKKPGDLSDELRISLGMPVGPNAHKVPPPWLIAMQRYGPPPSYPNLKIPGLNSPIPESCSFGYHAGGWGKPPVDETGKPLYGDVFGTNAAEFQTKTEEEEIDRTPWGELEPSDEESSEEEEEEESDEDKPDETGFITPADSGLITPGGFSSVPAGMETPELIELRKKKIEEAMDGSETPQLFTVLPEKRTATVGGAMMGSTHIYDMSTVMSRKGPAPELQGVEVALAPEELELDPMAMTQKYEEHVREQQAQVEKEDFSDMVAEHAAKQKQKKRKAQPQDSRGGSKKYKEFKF
Sequence of Succinate--CoA ligase [ADP-forming] subunit beta, mitochondrial (Q9P2R7 whole entry): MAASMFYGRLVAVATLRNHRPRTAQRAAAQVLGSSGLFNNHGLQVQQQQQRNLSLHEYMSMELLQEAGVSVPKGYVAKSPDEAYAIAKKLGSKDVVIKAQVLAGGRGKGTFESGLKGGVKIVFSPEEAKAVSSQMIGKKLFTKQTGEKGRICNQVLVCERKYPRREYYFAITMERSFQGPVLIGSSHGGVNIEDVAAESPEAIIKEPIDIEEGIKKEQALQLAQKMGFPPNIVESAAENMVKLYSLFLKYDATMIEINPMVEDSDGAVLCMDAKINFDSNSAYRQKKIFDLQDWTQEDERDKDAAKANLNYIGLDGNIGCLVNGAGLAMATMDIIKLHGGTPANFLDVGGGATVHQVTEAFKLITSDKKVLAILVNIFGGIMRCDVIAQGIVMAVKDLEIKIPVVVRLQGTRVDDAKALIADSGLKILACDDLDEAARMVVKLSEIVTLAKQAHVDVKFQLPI
Sequence of T-complex protein 1 subunit beta (P80314 whole entry, one chain of several): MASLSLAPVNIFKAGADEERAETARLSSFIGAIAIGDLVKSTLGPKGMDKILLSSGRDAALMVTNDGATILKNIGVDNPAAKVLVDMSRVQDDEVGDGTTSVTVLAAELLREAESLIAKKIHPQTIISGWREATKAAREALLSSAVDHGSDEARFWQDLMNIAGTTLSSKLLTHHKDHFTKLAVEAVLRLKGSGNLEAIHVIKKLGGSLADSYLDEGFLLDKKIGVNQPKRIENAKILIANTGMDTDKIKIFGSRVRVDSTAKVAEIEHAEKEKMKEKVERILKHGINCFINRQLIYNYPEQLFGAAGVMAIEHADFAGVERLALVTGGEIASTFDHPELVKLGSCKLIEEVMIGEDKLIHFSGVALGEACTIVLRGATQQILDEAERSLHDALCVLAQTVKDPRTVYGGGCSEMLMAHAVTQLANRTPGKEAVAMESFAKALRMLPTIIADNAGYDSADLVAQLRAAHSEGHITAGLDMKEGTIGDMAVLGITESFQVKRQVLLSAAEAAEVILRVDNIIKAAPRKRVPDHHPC
Sequence of V-type proton ATPase subunit G 1 (Q9CR51 whole entry): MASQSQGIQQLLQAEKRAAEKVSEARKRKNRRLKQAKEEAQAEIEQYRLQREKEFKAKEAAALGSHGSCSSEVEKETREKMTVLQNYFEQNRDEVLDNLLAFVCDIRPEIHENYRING
Sequence of Vesicle-associated membrane protein 1 (Q62442 whole entry): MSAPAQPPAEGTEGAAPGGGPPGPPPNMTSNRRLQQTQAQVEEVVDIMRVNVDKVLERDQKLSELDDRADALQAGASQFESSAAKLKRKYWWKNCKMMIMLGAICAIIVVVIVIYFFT

Substance: ARF GTPase-activating protein GIT1, Q68FF6
- listed as a hit [1]: yes

Substance: Dual E2 ubiquitin-conjugating enzyme/E3 ubiquitin-protein ligase BIRC6, Q9NR09
- listed as a hit [2]: yes

Substance: S-adenosylhomocysteine hydrolase-like protein 2, Q68FL4
- listed as a hit [3]: yes

Substance: Septin-2, Q15019
- listed as a hit (Septin-10): yes

Substance: Septin-6, Q14141
- listed as a hit (Septin-2): yes

Substance: Septin-11, Q8C1B7
- listed as a hit (Septin-8): yes

Substance: Haloacid dehalogenase-like hydrolase domain-containing protein 3, Q9BSH5
- listed as a hit [4]: yes

Substance: FXYD domain-containing ion transport regulator 7, P59648
- listed as a hit [5]: yes

Substance: Excitatory amino acid transporter 1, P56564
- listed as a hit [6]: yes

Substance: Spectrin beta chain, erythrocytic, P15508
- listed as a hit [7]: yes

Substance: U2 small nuclear ribonucleoprotein B'', P08579
- listed as a hit [8]: yes

Substance: Ras-related protein Rab-5A, P20339
- listed as a hit [9]: yes

Substance: Programmed cell death protein 5, O14737
- listed as a hit [10]: yes

Substance: ATP-dependent RNA helicase DDX1, Q92499
- listed as a hit [11]: yes

Substance: Succinate--CoA ligase [ADP/GDP-forming] subunit alpha, mitochondrial, P53597
- listed as a hit [12]: yes

Substance: Synapsin-1, O88935
- listed as a hit (Synapsin-2): yes
- listed as a hit [13]: yes

Substance: Synapsin-2, Q64332
- listed as a hit (Synapsin-3): yes

Substance: Synaptophysin, Q62277
- listed as a hit [14]: yes

Substance: Alpha-actinin-1, Q7TPR4
- listed as a hit (Synaptopodin): yes

Substance: Synaptotagmin-1, P46096
- listed as a hit (Synaptotagmin-2): yes

Substance: T-complex protein 1 subunit eta, P80313
- listed as a hit [15]: yes

Substance: T-complex protein 1 subunit beta, P80314
- listed as a hit [16]: yes
- listed as a hit [17]: yes

Substance: T-complex protein 1 subunit alpha, P11983
- listed as a hit [16]: yes
- listed as a hit [18]: yes

Substance: T-complex protein 1 subunit delta, P80315
- listed as a hit [17]: yes

Substance: T-complex protein 1 subunit zeta, P80317
- listed as a hit [19]: yes

Substance: T-complex protein 1 subunit theta, P42932
- listed as a hit [20]: yes

Substance: Talin-1, P26039
- listed as a hit (Talin-2): yes

Substance: Peroxiredoxin-4, Q13162
- listed as a hit [21]: yes

Substance: Transcriptional regulator protein Pur-beta, O35295
- listed as a hit [22]: yes

Substance: Nuclease EXOG, mitochondrial, Q9Y2C4
- listed as a hit [23]: yes

Substance: Transmembrane emp24 domain-containing protein 9, Q9BVK6
- listed as a hit [24]: yes

Substance: ADP/ATP translocase 3, P12236
- listed as a hit [25]: yes

Substance: Tubulin alpha-4A chain, P68368
- listed as a hit (Tubulin alpha-1A chain): yes

Substance: Selenoprotein F, O60613
- listed as a hit [26]: yes

Substance: Cullin-2, Q13617
- listed as a hit [27]: yes

Substance: V-type proton ATPase subunit D, P57746
- listed as a hit [28]: yes
- listed as a hit [29]: yes

Substance: V-type proton ATPase catalytic subunit A, P50516
- listed as a hit [30]: yes
- listed as a hit [31]: yes

Substance: V-type proton ATPase subunit E 1, P50518
- listed as a hit [32]: yes
- listed as a hit [33]: yes

Substance: V-type proton ATPase subunit B, brain isoform, P62814
- listed as a hit [34]: yes

Substance: Vesicle-associated membrane protein 7, P51809
- listed as a hit [35]: yes

Substance: Vesicle-associated membrane protein-associated protein B, Q9QY76
- listed as a hit [36]: yes

Substance: Neurofilament medium polypeptide, P07197
- listed as a hit (Vimentin): yes

Substance: RNA-splicing ligase RTCB, Q99LF4
- listed as a hit [37]: yes

Substance: MICOS complex subunit MIC60, Q16891
- listed as a hit [38]: yes
